# Source: PubChem BioAssay (NCATS)
# Inconclusive results are not listed. Calls of active or inactive are those of the source. Calls come from the whole dose curve; as a rule, active = well fitted inhibition curve with a large enough effect; inconclusive = small, poorly fitted or top-dose-only effect; inactive = flat fitted curve, though single readings scatter.
# Test system: NIH3T3
# Test: Cytotoxic Profiling of Annotated Libraries Using Quantitative High-Throughput Screening (AID 1296008); note: nearly all actives have a fitted effect of over 60% in size
# Conditions: Five cell lines viability, CellTiter-Glo ATP luminescence, 48-72 h; max response: active compounds read low
# Outline: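 Compounds were pin-transferred onto cells and incubated 48 or 72 hr at 37 degree Celsius, 95% humidity. CellTiter-Glo was added, plates sat 10 min at room temperature, then ATP-coupled luminescence was imaged as the viability read-out.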
row,Structure (SMILES),outcome
1,CC(=O)OCC(=O)O[C@@H]1[C@H]2[C@@H](OC(=O)c3ccccc3)[C@@H](C)C[C@]2(O)[C@H](OC(C)=O)C2(C)[C@H]3CC(C)(C)C(=O)[C@@H]3CC1(OC(C)=O)[C@@H]2OC(C)=O (some centres undefined),inactive
2,CC1(O)CCC2C(C(=O)O)=COC(OC3OC(CO)C(O)C(O)C3OC(=O)/C=C/c3ccc(O)cc3)C21 (centres undefined),inactive
3,CC(=O)NC(CCC(=O)O)C(=O)NCCc1ccc(O)cc1 (centres undefined),inactive
4,COC(=O)C1C(c2ccc(O)cc2)C(C(=O)OC)C1c1ccc(O)cc1 (centres undefined),inactive
5,C=C(C)C(=O)O[C@H]1C[C@@](C)(OC(C)=O)[C@@]2(O)CC[C@@](C)(O)[C@H](OC(C)=O)[C@@]23OC(=O)C(COC)=C13,inactive
6,CC1(C)CC(=O)N(CCCCN2CCN(c3ncccn3)CC2)C(=O)C1,inactive
7,COc1ccc2c(c1)OC[C@]1(O)c3cc4c(cc3O[C@H]21)OCO4,inactive
8,CC(CCC1(O)OC2CC3C4CCC5CC(O[C@@H]6O[C@H](CO)[C@@H](O)[C@H](O)[C@H]6O[C@@H]6OC[C@@H](O)[C@H](O)[C@H]6O)C(O)CC5(C)C4CCC3(C)C2C1C)CO[C@@H]1O[C@H](CO)[C@@H](O)[C@H](O)[C@H]1O (some centres undefined),inactive
9,COc1cc(CCc2ccccc2)c(C(=O)O)c2c1CC(C(C)(C)O)O2 (centres undefined),inactive
10,CCCC1=CC2=C(CO1)C(=O)C(C)(OC(=O)c1c(C)cc(OC)cc1O)C(O)C2 (centres undefined),inactive
11,C[C@@H]1O[C@@H](O[C@@H]2[C@@H](O)[C@H](O[C@@H]3[C@@H](O)[C@@H](O)[C@H](O[C@H]4[C@H](OC(=O)[C@]56CCC(C)(C)C[C@H]5C5=CCC7[C@@]8(C)C[C@H](O)[C@H](O[C@@H]9O[C@@H](C)[C@H](O)[C@@H](O)[C@H]9O)[C@@](C)(CO)C8CC[C@@]7(C)[C@]5(C)C[C@H]6O)O[C@H](C)[C@H](O)[C@@H]4O)O[C@H]3C)OC[C@H]2O)[C@H](O)[C@H](O)[C@H]1O (some centres undefined),inactive
12,CCS(=O)(=O)N1CCC([C@@H](C)n2c(C)c(C(=O)NCc3c(OC)cc(C)[nH]c3=O)c3ccccc32)CC1,inactive
13,C/C=C1\[C@H](O[C@@H]2O[C@H](CO)[C@@H](O)[C@H](O)[C@H]2O)OC=C(C(=O)OC)[C@H]1CC(=O)OC,inactive
14,O=C(O[C@H]1[C@@H]2C[C@@H]3OC[C@@](O)([C@H]2[C@H](O[C@@H]2O[C@H](CO)[C@@H](O)[C@H](O)[C@H]2O)O3)[C@@H]1O)c1ccccc1,inactive
15,CC1CCC2C(C)(C)C(O)CCC2(C)C12Cc1c(O)cc3c(c1O2)C(N)=NC3 (centres undefined),inactive
16,C=CC(C)(C)O[C@@H]1O[C@H](CO[C@@H]2OC[C@](O)(CO)[C@H]2O)[C@@H](O)[C@H](O)[C@H]1O,inactive
17,CCCC(N[C@@H](C)C(=O)N1[C@H](C(=O)O)C[C@@H]2CCCC[C@@H]21)C(=O)OCC (some centres undefined),inactive
18,O=C(O)c1ccc(CCCc2ccc(OCCc3ccc(F)cc3)cc2)o1,inactive
19,Cc1[nH]cnc1C1CCN(c2nc3cccc4c3n2CCC4=O)CC1,inactive
20,C[C@@H]1O[C@@H](O[C@@H]2[C@@H](O)[C@H](O[C@@H]3[C@@H](O)[C@@H](O)[C@H](O[C@H]4[C@H](OC(=O)[C@]56CCC(C)(C)C[C@H]5C5=CCC7[C@@]8(C)C[C@H](O)[C@H](O[C@@H]9O[C@H](C(=O)O)[C@@H](O)[C@H](O)[C@H]9O)[C@@](C)(CO)C8[C@H](O)C[C@@]7(C)[C@]5(C)CC6)OC[C@H](O)[C@@H]4O)O[C@H]3C)OC[C@H]2O)[C@H](O)[C@H](O)[C@H]1O (some centres undefined),inactive

row,Structure (SMILES),outcome
1,CC1(C)CC2C(O)C3=C(CC(C)(O)C2C1)C(=O)OC3O (centres undefined),inactive
2,CC(C)=CC/C=C(/C)[C@H]1CC[C@]2(C)[C@@H]1[C@H](O)CC1[C@@]3(C)CC[C@H](O)C(C)(C)[C@@H]3[C@@H](O[C@@H]3O[C@H](CO)[C@@H](O)[C@H](O)[C@H]3O[C@@H]3O[C@@H](C)[C@H](O)[C@@H](O)[C@H]3O)C[C@]12C (some centres undefined),inactive
3,O=C(/C=C/c1ccc(O)cc1)OCC1=C[C@@H](O)[C@@H]2C=CO[C@@H](O[C@@H]3O[C@H](CO)[C@@H](O)[C@H](O)[C@H]3O)[C@H]12,inactive
4,O=C(O[C@H]1[C@@H]2C=CO[C@@H](O[C@@H]3O[C@H](CO)[C@@H](O)[C@H](O)[C@H]3O)[C@@H]2[C@@]2(CO)O[C@@H]12)c1ccc(O)c(O)c1,inactive
5,O=C(O)C[C@H]1CCC(=O)[C@@H]1C/C=C\CCOC1OC(CO)C(O)C(O)C1O (some centres undefined),inactive
6,CC(=O)OC1C(O)C(C)=C(CCC(C)CC(=O)O)C2(C)CCCC(C)(C)C12 (centres undefined),inactive
7,Cc1ncc([N+](=O)[O-])n1CC(O)CN1CCOCC1 (centres undefined),inactive
8,COc1cc2c(cc1O)C1(Cc3ccc4c(c3C1=O)OCO4)N(C)CC2 (centres undefined),inactive
9,COC(=O)[C@H](CC1C=NC=N1)NCC12CC3CC(CC(C3)C1)C2 (some centres undefined),inactive
10,CCOC(=O)c1ccc(N(C)c2csc(-c3ccccc3)n2)cc1,inactive
11,C/C1=C\C[C@H](O[C@@H]2O[C@H](CO)[C@@H](O)[C@H](O)[C@H]2O)/C(C)=C/[C@H]2OC(=O)[C@H](C)[C@@H]2CC1,inactive
12,COc1ccc(C(=O)O[C@H]2CC(C)=CC[C@@]3(C)[C@@H](OC(C)=O)C[C@@](O)(C(C)C)[C@H]23)cc1,inactive
13,CC/C=C\C[C@H]1C(=O)C=C[C@@H]1CCCCCCCC(=O)O,inactive
14,CC1CC(=O)C2=C(O1)OC1(C)CCC3C(C)(C)C=CC(=O)C3(C)C1C2 (centres undefined),inactive
15,CC1(CO)CC2C(O)C(=O)C3(CO)CC3(C)C2C1 (centres undefined),inactive
16,CCn1nnnc1NCc1ccc(C(C)C)cc1,inactive
17,CCNC(=O)CCC/C=C\C[C@@H]1[C@@H](/C=C/C(O)CCc2ccccc2)[C@@H](O)C[C@@H]1O (some centres undefined),inactive
18,CN[C@@H]1[C@@H](O)[C@@H](O[C@@H]2[C@@H](O)[C@H](O[C@H]3O[C@H](CN)[C@@H](O)[C@H](O)[C@H]3O)[C@@H](N)C[C@H]2NC(=O)[C@@H](O)CN)OC[C@]1(C)O,inactive
19,CC1(C)OC(=O)C(OCC2CC2)=C1c1ccc(S(C)(=O)=O)cc1,inactive
